Here are results for one sequence from paper PMC7862700, “An all-to-all approach to the identification of sequence-specific readers for epigenetic DNA modifications on cytosine”.

Common to all, as to assay: DAPPL (digital affinity profiling via proximity ligation, sequencing); 10 mM Tris-HCl pH 7.5, 50 mM NaCl, 1 mM DTT, 4% glycerol, room temperature, 30 min; GST-TFs on glutathione beads, 16-mer random dsDNA library, 0.1% formaldehyde crosslink after washing; high values mean tight binding
In one test the target is T1, FEV (Homo sapiens, UniProt Q99581 1-238).
T1 sequence: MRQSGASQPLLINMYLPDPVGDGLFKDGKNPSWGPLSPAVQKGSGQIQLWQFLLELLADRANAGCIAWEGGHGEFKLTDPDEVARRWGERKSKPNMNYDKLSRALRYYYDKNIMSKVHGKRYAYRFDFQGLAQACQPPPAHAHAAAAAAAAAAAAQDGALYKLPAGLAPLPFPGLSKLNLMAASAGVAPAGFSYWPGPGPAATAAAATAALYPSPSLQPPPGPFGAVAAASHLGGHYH
To be noted: protein: recombinant; tags: N-terminal GST; dsDNA, one strand shown. The method in brief: (§1)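 Human transcription factors carrying a GST fusion were produced in yeast, bound to glutathione beads, tagged with DNA barcodes and pooled together with a tag-only sample. Each pool was held with 200 nmole of a random double-stranded 16-mer DNA library in Tris/NaCl/DTT/glycerol buffer for 30 min at room temperature, then washed, crosslinked in 0.1% formaldehyde, proximity-ligated with BsaI/T4 ligase (1 h, 37 °C), PCR-amplified and sequenced on an Illumina NextSeq500. Binding signal is the read frequency of each hexamer for a given factor divided by its frequency in the tag-only sample.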

In a further test the target is ETV5 (Homo sapiens, UniProt P41161 1-510). The following applies: protein: recombinant; tags: N-terminal GST; dsDNA, one strand shown. In outline:
as §1

A further test concerns the target HSF1 (Homo sapiens, UniProt Q00613 1-529). The following applies: protein: recombinant; tags: N-terminal GST; chain copies: 3; dsDNA, one strand shown. The method in brief:
as §1

Another test has as its target T2, SPIC (Homo sapiens, UniProt Q8N5J4 1-248).
T2 sequence: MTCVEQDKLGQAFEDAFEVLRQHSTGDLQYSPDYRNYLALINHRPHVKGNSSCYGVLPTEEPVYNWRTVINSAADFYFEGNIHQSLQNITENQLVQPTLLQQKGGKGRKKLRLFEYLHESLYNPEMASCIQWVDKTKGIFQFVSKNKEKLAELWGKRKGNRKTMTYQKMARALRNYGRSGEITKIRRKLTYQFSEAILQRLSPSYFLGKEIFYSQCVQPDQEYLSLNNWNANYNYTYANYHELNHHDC
The following applies: protein: recombinant; tags: N-terminal GST; dsDNA, one strand shown. The method in brief: as §1

For the next test, the target named is ELF4 (Homo sapiens, UniProt Q99607 1-663). To be noted: protein: recombinant; tags: N-terminal GST; dsDNA, one strand shown. In outline:
as §1

A further test concerns the target T3, ELK4 (Homo sapiens, UniProt P28324-2 1-405).
T3 sequence: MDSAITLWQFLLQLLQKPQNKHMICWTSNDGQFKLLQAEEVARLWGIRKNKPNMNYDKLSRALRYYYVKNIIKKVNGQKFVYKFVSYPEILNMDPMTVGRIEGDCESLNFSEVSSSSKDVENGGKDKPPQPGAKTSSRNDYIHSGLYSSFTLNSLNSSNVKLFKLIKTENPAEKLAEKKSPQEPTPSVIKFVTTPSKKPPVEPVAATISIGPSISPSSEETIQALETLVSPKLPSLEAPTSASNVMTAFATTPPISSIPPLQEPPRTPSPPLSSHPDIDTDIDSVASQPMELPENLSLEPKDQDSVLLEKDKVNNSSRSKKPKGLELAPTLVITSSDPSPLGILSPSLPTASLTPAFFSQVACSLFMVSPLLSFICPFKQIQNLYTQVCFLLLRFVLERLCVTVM
To be noted: protein: recombinant; tags: N-terminal GST; dsDNA, one strand shown. In outline:
as §1

Another test concerns the target T4, ETV2 (Homo sapiens, UniProt O00321 1-342).
T4 sequence: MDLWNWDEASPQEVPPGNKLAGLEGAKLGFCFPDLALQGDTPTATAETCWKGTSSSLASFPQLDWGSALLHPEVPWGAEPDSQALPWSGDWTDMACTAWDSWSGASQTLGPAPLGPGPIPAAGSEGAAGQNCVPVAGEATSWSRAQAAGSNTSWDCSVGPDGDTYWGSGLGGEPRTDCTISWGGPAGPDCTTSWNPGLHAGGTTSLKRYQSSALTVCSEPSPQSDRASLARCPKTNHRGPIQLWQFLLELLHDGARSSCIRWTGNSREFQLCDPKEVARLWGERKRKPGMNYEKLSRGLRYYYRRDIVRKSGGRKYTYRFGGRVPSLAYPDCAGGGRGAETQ
To be noted: protein: recombinant; tags: N-terminal GST; dsDNA, one strand shown. In outline:
as §1

A further test deals with T5, ELF3 (Homo sapiens, UniProt P78545 1-371).
T5 sequence: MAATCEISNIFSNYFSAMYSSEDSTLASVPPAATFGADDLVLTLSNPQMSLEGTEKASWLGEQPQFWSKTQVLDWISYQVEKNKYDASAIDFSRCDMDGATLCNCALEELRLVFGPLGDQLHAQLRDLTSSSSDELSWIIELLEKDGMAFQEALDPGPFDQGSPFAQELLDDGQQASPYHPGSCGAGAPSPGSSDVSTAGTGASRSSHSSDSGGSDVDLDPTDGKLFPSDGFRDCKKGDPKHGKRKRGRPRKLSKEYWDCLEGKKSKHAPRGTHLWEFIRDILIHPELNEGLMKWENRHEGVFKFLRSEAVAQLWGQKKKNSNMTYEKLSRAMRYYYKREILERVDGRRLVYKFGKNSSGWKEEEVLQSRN
The following applies: protein: recombinant; tags: N-terminal GST; dsDNA, one strand shown. In outline:
as §1

The next test has as its target CRX (Homo sapiens, UniProt O43186 1-299). To be noted: protein: recombinant; tags: N-terminal GST; dsDNA, one strand shown. The method in brief:
as §1

The target in the next test is ETV1 (Homo sapiens, UniProt P50549 1-477). To be noted: protein: recombinant; tags: N-terminal GST; dsDNA, one strand shown. The method in brief: as §1
For the next test, the target named is T6, ERF (Homo sapiens, UniProt P50548 1-548).
T6 sequence: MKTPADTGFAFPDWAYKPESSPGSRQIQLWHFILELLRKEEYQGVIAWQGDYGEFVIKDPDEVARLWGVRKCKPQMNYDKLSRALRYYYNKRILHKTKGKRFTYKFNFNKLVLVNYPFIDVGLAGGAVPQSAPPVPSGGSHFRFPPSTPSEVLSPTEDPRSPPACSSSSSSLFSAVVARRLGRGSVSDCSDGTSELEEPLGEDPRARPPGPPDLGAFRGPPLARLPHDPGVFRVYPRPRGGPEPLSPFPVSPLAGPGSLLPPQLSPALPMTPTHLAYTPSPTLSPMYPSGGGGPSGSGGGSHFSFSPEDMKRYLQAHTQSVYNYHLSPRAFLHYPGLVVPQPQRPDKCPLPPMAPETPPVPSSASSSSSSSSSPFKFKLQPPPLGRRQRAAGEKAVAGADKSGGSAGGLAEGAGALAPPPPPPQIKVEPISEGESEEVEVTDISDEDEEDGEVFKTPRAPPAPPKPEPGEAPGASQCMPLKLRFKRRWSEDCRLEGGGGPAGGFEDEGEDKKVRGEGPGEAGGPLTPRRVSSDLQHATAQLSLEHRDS
To be noted: protein: recombinant; tags: N-terminal GST; dsDNA, one strand shown. The method in brief: as §1

The next test deals with T7, ETV3L (Homo sapiens, UniProt Q6ZN32 1-361).
T7 sequence: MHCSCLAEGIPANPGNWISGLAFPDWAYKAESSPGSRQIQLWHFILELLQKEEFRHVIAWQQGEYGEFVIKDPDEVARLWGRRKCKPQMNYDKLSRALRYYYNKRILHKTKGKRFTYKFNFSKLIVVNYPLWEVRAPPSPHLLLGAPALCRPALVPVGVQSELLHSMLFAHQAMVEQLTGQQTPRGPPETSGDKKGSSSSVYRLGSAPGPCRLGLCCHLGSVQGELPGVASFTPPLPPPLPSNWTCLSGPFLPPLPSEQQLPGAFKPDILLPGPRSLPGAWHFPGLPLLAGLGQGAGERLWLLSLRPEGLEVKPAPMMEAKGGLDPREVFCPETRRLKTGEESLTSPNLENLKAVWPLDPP
To be noted: protein: recombinant; tags: N-terminal GST; dsDNA, one strand shown. In outline: as §1

The next test concerns the target T8, ETS2 (Homo sapiens, UniProt P15036 1-469).
T8 sequence: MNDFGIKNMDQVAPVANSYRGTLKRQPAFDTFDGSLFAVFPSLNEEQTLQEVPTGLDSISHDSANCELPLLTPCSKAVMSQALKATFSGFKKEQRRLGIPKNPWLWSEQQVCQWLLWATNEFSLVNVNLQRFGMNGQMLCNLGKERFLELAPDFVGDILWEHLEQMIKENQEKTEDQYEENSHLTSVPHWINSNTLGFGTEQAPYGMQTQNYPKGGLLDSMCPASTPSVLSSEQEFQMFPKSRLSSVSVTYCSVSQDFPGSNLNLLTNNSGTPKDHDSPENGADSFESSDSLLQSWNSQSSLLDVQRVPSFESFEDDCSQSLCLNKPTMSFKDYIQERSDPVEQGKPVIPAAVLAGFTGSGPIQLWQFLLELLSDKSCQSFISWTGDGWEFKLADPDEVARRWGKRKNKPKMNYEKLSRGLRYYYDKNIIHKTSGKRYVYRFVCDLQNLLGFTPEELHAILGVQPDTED
To be noted: protein: recombinant; tags: N-terminal GST; dsDNA, one strand shown. In outline: as §1

Another test has as its target T9, SPDEF (Homo sapiens, UniProt O95238 1-335).
T9 sequence: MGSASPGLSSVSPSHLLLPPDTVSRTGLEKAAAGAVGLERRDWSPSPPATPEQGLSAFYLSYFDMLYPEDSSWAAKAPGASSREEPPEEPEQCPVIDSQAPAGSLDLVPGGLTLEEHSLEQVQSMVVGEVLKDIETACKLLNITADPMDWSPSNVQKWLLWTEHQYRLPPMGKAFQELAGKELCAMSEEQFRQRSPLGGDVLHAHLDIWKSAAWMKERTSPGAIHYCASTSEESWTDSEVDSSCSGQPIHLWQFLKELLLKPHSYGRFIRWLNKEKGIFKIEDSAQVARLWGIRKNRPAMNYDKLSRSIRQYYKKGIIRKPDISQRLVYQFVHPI
To be noted: protein: recombinant; tags: N-terminal GST; dsDNA, one strand shown. In outline: as §1

The next test deals with T10, ETV7 (Homo sapiens, UniProt Q9Y603 1-341).
T10 sequence: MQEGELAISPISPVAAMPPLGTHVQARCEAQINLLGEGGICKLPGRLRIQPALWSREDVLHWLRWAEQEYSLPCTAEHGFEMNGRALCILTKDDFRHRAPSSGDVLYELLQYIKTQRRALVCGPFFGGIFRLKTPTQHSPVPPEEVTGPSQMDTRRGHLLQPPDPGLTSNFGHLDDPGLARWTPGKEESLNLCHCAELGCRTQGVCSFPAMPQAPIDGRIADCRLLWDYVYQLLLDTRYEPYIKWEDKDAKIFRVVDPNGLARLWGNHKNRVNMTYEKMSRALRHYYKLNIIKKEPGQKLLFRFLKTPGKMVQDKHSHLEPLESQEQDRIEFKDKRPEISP
The following applies: protein: recombinant; tags: N-terminal GST; dsDNA, one strand shown. The method in brief:
as §1

The target in another test is T11, ELF5 (Homo sapiens, UniProt Q9UKW6-2 1-255).
T11 sequence: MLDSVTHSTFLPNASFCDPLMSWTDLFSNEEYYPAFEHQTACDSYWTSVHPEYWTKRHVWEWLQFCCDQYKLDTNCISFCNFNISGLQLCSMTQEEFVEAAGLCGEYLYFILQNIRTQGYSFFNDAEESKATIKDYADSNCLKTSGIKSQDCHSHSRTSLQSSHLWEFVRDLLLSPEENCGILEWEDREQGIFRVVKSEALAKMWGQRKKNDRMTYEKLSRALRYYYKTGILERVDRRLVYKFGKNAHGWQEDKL
The following applies: protein: recombinant; tags: N-terminal GST; dsDNA, one strand shown. In outline:
as §1

Another test concerns the target T12, ETV3 (Homo sapiens, UniProt P41162-2 1-143).
T12 sequence: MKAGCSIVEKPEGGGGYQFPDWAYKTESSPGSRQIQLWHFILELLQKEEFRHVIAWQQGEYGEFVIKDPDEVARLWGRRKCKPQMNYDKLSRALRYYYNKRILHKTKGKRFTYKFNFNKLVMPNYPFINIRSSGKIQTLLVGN
To be noted: protein: recombinant; tags: N-terminal GST; dsDNA, one strand shown. In outline: as §1

The target in a further test is ETV6 (Homo sapiens, UniProt P41212 1-452). To be noted: protein: recombinant; tags: N-terminal GST; dsDNA, one strand shown. In outline:
as §1

Sequence of CRX (O43186 whole entry): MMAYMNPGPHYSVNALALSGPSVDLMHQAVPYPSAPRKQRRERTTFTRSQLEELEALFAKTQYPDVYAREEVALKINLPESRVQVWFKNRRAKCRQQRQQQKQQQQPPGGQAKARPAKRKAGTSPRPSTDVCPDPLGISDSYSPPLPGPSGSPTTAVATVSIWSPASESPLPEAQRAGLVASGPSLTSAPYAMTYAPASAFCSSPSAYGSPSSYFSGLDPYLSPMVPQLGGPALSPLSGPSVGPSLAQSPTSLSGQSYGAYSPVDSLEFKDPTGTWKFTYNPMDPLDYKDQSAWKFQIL
Sequence of ETV6 (P41212 whole entry): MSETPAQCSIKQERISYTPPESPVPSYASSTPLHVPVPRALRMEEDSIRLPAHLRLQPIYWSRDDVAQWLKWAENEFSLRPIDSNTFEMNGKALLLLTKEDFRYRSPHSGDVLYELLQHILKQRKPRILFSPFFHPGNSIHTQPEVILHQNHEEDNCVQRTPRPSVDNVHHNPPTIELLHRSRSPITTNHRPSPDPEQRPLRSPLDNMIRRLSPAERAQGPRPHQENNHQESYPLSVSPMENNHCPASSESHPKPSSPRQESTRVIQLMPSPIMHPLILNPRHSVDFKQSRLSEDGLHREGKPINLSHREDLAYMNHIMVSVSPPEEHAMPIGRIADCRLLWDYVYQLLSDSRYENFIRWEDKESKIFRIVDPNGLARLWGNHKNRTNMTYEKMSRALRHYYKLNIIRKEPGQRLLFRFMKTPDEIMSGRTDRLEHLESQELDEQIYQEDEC
Sequence of HSF1 (Q00613 whole entry): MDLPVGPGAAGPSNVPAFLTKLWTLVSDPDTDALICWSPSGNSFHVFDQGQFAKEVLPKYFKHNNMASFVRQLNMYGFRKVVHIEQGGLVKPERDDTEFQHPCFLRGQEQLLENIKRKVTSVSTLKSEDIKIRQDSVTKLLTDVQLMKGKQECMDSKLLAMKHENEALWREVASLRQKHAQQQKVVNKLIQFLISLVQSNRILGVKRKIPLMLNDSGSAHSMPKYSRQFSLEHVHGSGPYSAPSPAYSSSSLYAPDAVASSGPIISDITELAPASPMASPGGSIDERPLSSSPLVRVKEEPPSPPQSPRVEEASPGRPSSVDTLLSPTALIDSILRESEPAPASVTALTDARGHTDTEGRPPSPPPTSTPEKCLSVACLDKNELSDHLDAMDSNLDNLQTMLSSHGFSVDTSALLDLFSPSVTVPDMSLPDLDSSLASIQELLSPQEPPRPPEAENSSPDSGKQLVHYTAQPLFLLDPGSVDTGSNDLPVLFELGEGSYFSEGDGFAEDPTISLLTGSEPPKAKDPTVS
Sequence of ETV1 (P50549 whole entry): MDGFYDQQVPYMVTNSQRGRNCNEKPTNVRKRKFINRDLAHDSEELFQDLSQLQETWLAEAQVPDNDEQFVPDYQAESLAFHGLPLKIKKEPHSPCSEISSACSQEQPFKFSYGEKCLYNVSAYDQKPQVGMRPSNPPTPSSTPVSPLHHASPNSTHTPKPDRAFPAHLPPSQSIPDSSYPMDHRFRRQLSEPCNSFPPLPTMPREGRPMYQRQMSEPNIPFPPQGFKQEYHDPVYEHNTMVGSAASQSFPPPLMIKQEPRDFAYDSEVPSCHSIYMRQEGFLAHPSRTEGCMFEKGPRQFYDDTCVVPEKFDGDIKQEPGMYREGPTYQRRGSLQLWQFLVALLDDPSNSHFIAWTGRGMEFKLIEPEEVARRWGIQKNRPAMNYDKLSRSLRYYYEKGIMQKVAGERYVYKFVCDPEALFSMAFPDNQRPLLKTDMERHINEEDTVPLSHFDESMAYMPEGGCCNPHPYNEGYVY
Sequence of ELF4 (Q99607 whole entry): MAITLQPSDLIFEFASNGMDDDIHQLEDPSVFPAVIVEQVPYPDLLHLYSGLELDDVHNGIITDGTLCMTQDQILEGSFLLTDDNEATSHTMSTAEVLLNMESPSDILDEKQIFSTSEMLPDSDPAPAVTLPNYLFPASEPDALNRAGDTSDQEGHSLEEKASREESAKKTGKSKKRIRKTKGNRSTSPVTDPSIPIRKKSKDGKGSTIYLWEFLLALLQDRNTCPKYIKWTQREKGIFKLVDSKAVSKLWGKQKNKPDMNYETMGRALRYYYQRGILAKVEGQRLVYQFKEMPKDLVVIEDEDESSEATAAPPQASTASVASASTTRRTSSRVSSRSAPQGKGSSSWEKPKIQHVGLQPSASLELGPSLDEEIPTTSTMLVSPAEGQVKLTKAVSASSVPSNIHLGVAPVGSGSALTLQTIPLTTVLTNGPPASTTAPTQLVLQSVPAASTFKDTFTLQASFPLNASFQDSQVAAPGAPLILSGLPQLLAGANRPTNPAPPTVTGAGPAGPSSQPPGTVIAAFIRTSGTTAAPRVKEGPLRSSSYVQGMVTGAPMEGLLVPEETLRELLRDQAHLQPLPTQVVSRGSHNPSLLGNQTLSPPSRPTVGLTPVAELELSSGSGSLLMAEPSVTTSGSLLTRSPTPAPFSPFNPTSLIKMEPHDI
Sequence of ETV5 (P41161 whole entry): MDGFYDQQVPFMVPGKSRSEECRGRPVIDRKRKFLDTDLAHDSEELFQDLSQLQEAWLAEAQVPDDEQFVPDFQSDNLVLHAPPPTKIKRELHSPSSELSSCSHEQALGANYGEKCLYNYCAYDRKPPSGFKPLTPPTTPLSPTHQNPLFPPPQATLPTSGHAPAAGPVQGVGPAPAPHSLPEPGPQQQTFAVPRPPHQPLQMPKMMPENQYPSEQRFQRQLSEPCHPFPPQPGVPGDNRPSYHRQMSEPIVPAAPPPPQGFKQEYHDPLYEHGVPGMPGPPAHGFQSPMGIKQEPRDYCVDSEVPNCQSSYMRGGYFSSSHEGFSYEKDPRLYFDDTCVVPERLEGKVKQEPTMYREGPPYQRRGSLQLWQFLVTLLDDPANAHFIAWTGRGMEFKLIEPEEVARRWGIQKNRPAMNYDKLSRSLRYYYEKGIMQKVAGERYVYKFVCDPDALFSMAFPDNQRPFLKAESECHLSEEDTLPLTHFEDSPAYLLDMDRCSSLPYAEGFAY

As for AATCTG, the binding signal is 1.41 fold enrichment (6-mer frequency, TF over GST control) in the test with FEV; 1.4 fold enrichment (6-mer frequency, TF over GST control) with ETV5; 2.17 fold enrichment (6-mer frequency, TF over GST control) with HSF1; 1.52 fold enrichment (6-mer frequency, TF over GST control) in the test with SPIC; 1.57 fold enrichment (6-mer frequency, TF over GST control) with ELF4; 1.55 fold enrichment (6-mer frequency, TF over GST control) with ELK4. Further, the binding signal is 1.45 fold enrichment (6-mer frequency, TF over GST control) with ETV2; 1.47 fold enrichment (6-mer frequency, TF over GST control) with ELF3; 2.75 fold enrichment (6-mer frequency, TF over GST control) with CRX; 1.58 fold enrichment (6-mer frequency, TF over GST control) with ETV1; 1.41 fold enrichment (6-mer frequency, TF over GST control) with ERF; 1.39 fold enrichment (6-mer frequency, TF over GST control) with ETV3L. Besides, the binding signal in the test with ETS2 was 1.52 fold enrichment (6-mer frequency, TF over GST control); with SPDEF it was 1.37 fold enrichment (6-mer frequency, TF over GST control); with ETV7, 1.46 fold enrichment (6-mer frequency, TF over GST control); with ELF5 it was 1.37 fold enrichment (6-mer frequency, TF over GST control); with ETV3, 1.43 fold enrichment (6-mer frequency, TF over GST control); in the test with ETV6, 1.4 fold enrichment (6-mer frequency, TF over GST control).
